# Screen size: about 2,100 compounds; about 590 (28%) were called active. About 42% were inconclusive and are not listed. The list shows a part of the results. Values without a mark were called inactive. The call rests on the fitted dose curve; in most records, active means well fitted inhibition curve with a large enough effect; inconclusive means small, poorly fitted or top-dose-only effect; inactive means flat fitted curve, though single readings scatter.
# Target: DNA dC->dU-editing enzyme APOBEC-3F (Homo sapiens) (UniProt Q8IUX4)
# Sequence (Q8IUX4 whole entry, looked up): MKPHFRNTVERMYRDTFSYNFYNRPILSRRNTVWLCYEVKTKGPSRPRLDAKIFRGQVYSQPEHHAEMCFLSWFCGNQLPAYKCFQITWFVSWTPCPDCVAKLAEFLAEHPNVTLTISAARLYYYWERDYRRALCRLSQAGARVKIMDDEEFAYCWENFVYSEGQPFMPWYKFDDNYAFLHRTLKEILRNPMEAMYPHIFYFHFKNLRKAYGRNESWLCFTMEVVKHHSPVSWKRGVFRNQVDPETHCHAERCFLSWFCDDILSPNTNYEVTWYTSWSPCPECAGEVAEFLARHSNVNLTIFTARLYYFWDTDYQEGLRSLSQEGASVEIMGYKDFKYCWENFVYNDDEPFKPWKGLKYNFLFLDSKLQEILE
# Test: qHTS for inhibitors of Vif-A3F interactions: Cherry picks; further: nearly all actives have a fitted effect of over 70% in size;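 on max response: % of control where 0% means no effect; active compounds raise eYFP fluorescence by blocking Vif-driven A3F loss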
# Conditions: HeLa A3F-eYFP + Vif (tagged APOBEC3F with the HIV-1 protein that degrades it), eYFP fluorescence, 24 h
# Summary of the method: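 HeLa cells stably expressing A3F-eYFP plus Vif, cultured overnight, then exposed to compounds at several concentrations for 24 h at 37 deg C. Reduced Vif-driven degradation read as rising eYFP fluorescence (488 nm ex/500-530 nm em) by laser-scanning cytometry; MG132 as positive control.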
# Potency means the concentration at half of the fitted maximal effect.
SMILES,max response,Potency
COc1ccc(C(=O)c2sc3nc(-c4ccc(C)cc4)cc(C(F)(F)F)c3c2N)cc1,,8.2 µM (active)
O=Cc1s/c(=N\S(=O)(=O)c2ccccc2)n(CCCCl)c1Cl,-29.9%,
O=C(CC1CC2CCC1C2)Nc1nc(-c2ccccn2)cs1 (stereo unspecified),0.305%,
O=C(NC(=S)N1CCc2ccccc21)c1ccco1,-0.232%,
COc1ccc(-c2nc3cnccn3c2NC2CCCCC2)cc1-c1cccc(Cl)c1,-28.6%,
CCCOc1ccc(NC(=O)CC2C(=O)N(c3ccc(OCC)cc3)C(=S)N2C2CC2)cc1 (stereo unspecified),-28%,
CCC(C)n1c(NC(=O)c2ccccc2)c(C#N)c2nc3ccccc3nc21 (stereo unspecified),,16.4 µM (active)
NC(=O)c1cccc(-c2ccnc3c2CC(C(=O)NCc2ccco2)O3)c1 (stereo unspecified),-22.9%,
Cc1ccc(S(=O)(=O)N2CCN(C(=O)CSC(=S)N3CCCC3)CC2)c(C)c1,1.16%,
NC(=O)c1ccc(NC(=O)C#Cc2ccccc2)cc1,-20.2%,
Nc1c(C(=O)Nc2nccs2)sc2nc(-c3cccs3)cc(C(F)(F)F)c12,,8.86 µM (active)
Cc1c(C(=O)Nc2ccc(C(C)C)cc2)sc2nc3n(c(=O)c12)CCC3,-1.94%,
CC(=O)Nc1cccc(-c2ccnc3c2CC(C)(C(=O)NCc2cccs2)O3)c1 (stereo unspecified),-24.8%,
COc1cc(OC)c(C2Nc3cccc4cccc(c34)N2)c(OC)c1,-0.492%,
CCCC(=O)NC(c1ccc(OC)cc1)c1ccc2cccnc2c1O (stereo unspecified),0.49%,
CN(C)c1ccc(/C=N/NC(=O)c2cc(-c3ccc4c(c3)OCO4)n[nH]2)cc1,,17.7 µM (active)
CCC(C)Sc1ccc(-c2nc3cc(C)ccn3c2NC2CCCCC2)cc1 (stereo unspecified),-4.06%,
CCOC(=O)c1c(Nc2ccc(Cl)cc2)sc(/C=C2\C=Nc3ccccc32)c1O,,14.6 µM (active)
Clc1ccsc1-c1csc(-c2cccnc2)n1,-27.5%,
CCCCOc1ccc(-c2nnn(CC(=O)NCc3ccco3)n2)cc1,-20.9%,
O=c1c2ccccc2sc2ccc(NCCCN3CCOCC3)cc12,,20.6 µM (active)
Cc1ccc2nc(/C(C#N)=C/c3ccc(-c4ccc(F)cc4F)o3)[nH]c2c1,,4.11 µM (active)
Oc1cccc(Nc2nc(O)c(/C=C3\C=Nc4ccccc43)s2)c1,,14.6 µM (active)
CCOc1ncccc1C(=O)NCc1ccc(OC)cc1,-24.5%,
Cc1cc2nc3c(=O)n(C4CCCCC4)c(=O)[nH]c3nc2cc1N,,16.4 µM (active)
CCOc1cc(/C=C(/C#N)C(=O)Nc2ccc(O)cc2)cc(Br)c1O,,15.8 µM (active)
